# Screening data from PubChem.
# In the library only some 19% were active in any assay of this set; here they are far more common.
# Pf growth 48h = Primary qHTS for delayed death inhibitors of the malarial parasite plastid, 48 hour incubation | P. falciparum luciferase growth in erythrocytes, 48 h | Potency, µM (top dose mostly 28.7 µM), most hits filed as inhibitors | 310,000 compounds, 5.9% hits
#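 Growth was read as firefly luciferase luminescence after a 48 h, 37 C, 5% CO2 exposure of compounds to reporter-bearing P. falciparum cultures (0.1% parasitemia, 2% hematocrit final) in Albumax-supplemented RPMI 1640.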
# Shiga inhibitor = A qHTS for Small Molecule Inhibitors of Shiga Toxin | 290,000 compounds, 9.2% hits | inhibition, % at 38.7 µM | Vero cells, Shiga toxin protein synthesis inhibition reporter | AID 2315, 2010; in the data active means inhibition mostly above about 28%, no sharp cut-off; inactive means mostly below about 43%
# Marburg entry inh = qHTS for inhibitors of binding or entry into cells for Marburg Virus; 300,000 compounds, 1.8% hits; Marburg virus pseudotyped entry inhibition, cell reporter; Potency, µM (highest dose often 37.8 µM), hits mostly inhibitors; calls by dose curve; tested in HEK293 cells
# Lassa entry inh = qHTS for Inhibitors of binding or entry into cells for Lassa Virus; AID 540256, 2011; Potency, µM (series often up to 37.9 µM), hits mostly inhibitors; Lassa virus pseudotype entry inhibition, cell reporter; 300,000 compounds, 1.2% hits; calls by dose curve; tested in HEK293 cells; further: nearly all actives have a fitted effect of over 50% in size
# Pf growth 96h = Primary qHTS for delayed death inhibitors of the malarial parasite plastid, 96 hour incubation. Potency, µM (doses to about 28.7 µM), usual class: inhibitors. P. falciparum luciferase reporter growth, 96 h. 320,000 compounds, 6.9% hits
#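 Two parasite generations (96 h, 37 C, 5% CO2) of compound exposure in infected erythrocytes (0.05% parasitemia, 2% hematocrit). Luciferase-reporter P. falciparum; decreased luminescence indicates inhibited growth, aimed at apicoplast-acting delayed death.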
# CHX counter = Cycloheximide Counterscreen for Small Molecule Inhibitors of Shiga Toxin; cell reporter, cycloheximide protein synthesis inhibition counterscreen; max response, %; 300,000 compounds, 12% hits; in the data active means max response mostly above about 13%, no sharp cut-off; inactive means mostly below about 14%; further: read at 38.3 µM for the half of the compounds with a filed dose
# Hits are given with their value; - = inactive; ? = inconclusive; . = no result shown. Unless noted, the call rests on the fitted dose curve; in most records, active means well fitted inhibition curve with a large enough effect; inconclusive means small, poorly fitted or top-dose-only effect, or another doubt; inactive means no such curve, though single readings can be large or run the other way.
SMILES,Pf growth 48h,Shiga inhibitor,Marburg entry inh,Lassa entry inh,Pf growth 96h,CHX counter
C/C(=N/NC(=O)c1ccoc1C)c1ccc(N2CCOCC2)cc1,-,115,-,?,-,62
Nc1c(C(=O)Nc2ccccc2Br)sc2nc(-c3cccs3)ccc12,.,.,-,?,.,.
O=C1C=C(c2ccc(O)cc2)C[C@@H](c2ccc(Cl)cc2)C1,3.7µM,.,.,.,2.33µM,.
Cc1ccc(N(Cc2ccccc2)C(=O)c2cc(S(=O)(=O)N3CCOCC3)ccc2Cl)cc1,?,.,?,?,13µM,.
O=C(CCCn1c(SCC(=O)c2ccc(F)cc2)nc2ccccc2c1=O)NCc1ccccc1,.,-,?,-,10.4µM,-
COc1ccc(N(CC(=O)N/N=C/c2ccc(F)cc2)S(=O)(=O)c2ccccc2)cc1,?,-,?,?,-,-
CCC(C(=O)NC(C)(C)C)N(Cc1ccc(F)cc1)C(=O)c1snc(C(N)=O)c1N (centres undefined),-,.,?,-,-,-
COc1ccc(COc2cc(-c3cccc(OC)c3)nc3ccc(NC(=O)c4ccc(OC)cc4)cc23)cc1,13µM,-,?,?,4.7µM,-
Cc1ccc(S(=O)(=O)NCCNc2ccc([N+](=O)[O-])cc2C(F)(F)F)cc1,10µM,-,?,-,4.1µM,-
Cc1ccc(C(=O)Nc2nc(=O)n(C(=O)CC(C)C)s2)cc1,-,-,-,-,-,-
O=C(Nc1ccccc1-c1nnn(CC(=O)N2CCOCC2)n1)c1ccccc1F,-,-,?,-,-,-
COc1cccc(NC(=O)c2oc3ccccc3c2NC(=O)c2ccc3c(c2)OCO3)c1,-,-,-,-,-,-
Cc1ccc(C(=O)NC(=S)Nc2cccc3c(C)cc(C)nc23)cc1,?,-,?,?,12µM,-
COc1ccc(Cl)cc1NC(=O)CN1CCC(n2nnc3cc(C)ccc32)CC1,?,-,?,?,-,-
O=C(Nc1ccccc1Oc1ccsc1C(=O)O)c1ccccc1,.,-,.,.,-,-
COCCNC(=O)C(c1ccccc1)N(Cc1cccs1)C(=O)Cn1nnc2ccccc21 (centres undefined),-,-,-,-,-,-
O=C(c1ccc2c(Cl)c3c(nc2c1)CCCC3)N1CCN(c2cccc(Cl)c2)CC1,.,.,?,-,.,.
CCn1c(C)cc(/C=C2\NC(=O)N(Cc3ccc(Cl)cc3)C2=O)c1C,?,-,?,-,?,-
O=C(CCN1CCN(C/C=C/c2ccccc2)CC1)Nc1ccc(Cl)cc1,?,-,?,-,-,-
Cc1cccc(NC(=O)CN(C)C(C)C(=O)Nc2ccc(S(=O)(=O)N3CCCC3)cc2)c1C (centres undefined),13µM,.,?,-,?,.
COc1cccc(C(=O)CSc2nc3ccccc3n2CC(=O)N(C(C)C)C(C)C)c1,-,-,-,-,-,-
COc1ccccc1OCc1nnc(SCC(=O)NCc2ccco2)n1-c1ccccc1,-,-,-,-,-,12
CC12CCC(c3c(C(=O)N4CCOCC4)nn(-c4ccccc4)c31)C2(C)C (centres undefined),?,-,-,-,1.31µM,-
COc1ccccc1C(=O)NCCC(=O)N1CCN(c2ccccc2Cl)CC1,8.28µM,.,-,-,11.7µM,.
CCCOc1ccc(/C(O)=C2/C(=O)C(=O)N(CCOC)C2c2cccnc2)cc1 (centres undefined),1.04µM,-,-,.,?,-
SMILES,Pf growth 48h,Shiga inhibitor,Marburg entry inh,Lassa entry inh,Pf growth 96h,CHX counter
CCCCC(=NCCc1c(C)[nH]c2ccc(OC)cc12)C1=C(O)CC(c2ccccc2)CC1=O (centres undefined),?,-,7.9µM,?,-,-
COc1ccc(NC(=O)Cn2c(=O)n(CC3CCCO3)c(=O)c3ccccc32)cc1 (centres undefined),.,.,-,-,.,.
O=C(COc1ccc(Cl)cc1)Nc1ncc([N+](=O)[O-])s1,-,146.5,?,?,-,47.6
FC(F)(F)c1cc(-c2ccccc2)nc(NC2CCCC2)n1,.,-,?,-,-,-
O=c1cc(Cc2ccc([N+](=O)[O-])cc2)[nH]c(=O)[nH]1,.,.,-,-,.,.
CC(C)(C)c1ccc2c(c1)OC(C(=O)N/N=C/c1ccc([N+](=O)[O-])o1)CO2 (centres undefined),?,-,?,?,2.9µM,-
COc1ccc2nc(NC(=O)CSc3nccc(C)n3)sc2c1,-,-,-,-,-,-
Cc1ccc(NC(=S)NNC(=O)c2nn(C)c(C)c2Cl)cc1,-,93,-,-,-,36
COCCCNc1nc2c(-c3ccc(C)cc3)nnn2c2ccccc12,-,72,.,.,-,39
Cc1nn(C)c(C)c1N=Cc1c(O)ccc2ccccc12,.,-,-,-,8.3µM,-
